Laboratory results taken from PubChem BioAssay AID1030 (National Center for Advancing Translational Sciences (NCATS), 2008).
Out of some 220,000 compounds screened, about 16,000 (7.3%) were called active. Entries that show only a call come without a potency. Another 25% or so got no clear call; they are omitted. The sample as a whole holds a higher share of actives than the screen did. A number with no mark means an inactive call. The call rests on the fitted dose curve; in most records, active means well fitted inhibition curve with a large enough effect (not every such curve was filed as active); inconclusive means small, poorly fitted or top-dose-only effect, or another doubt; inactive means no such curve, though single readings can be large or run the other way.

Molecular target: Aldehyde dehydrogenase 1A1 (Homo sapiens) (UniProt P00352)
Sequence (P00352 whole entry, looked up): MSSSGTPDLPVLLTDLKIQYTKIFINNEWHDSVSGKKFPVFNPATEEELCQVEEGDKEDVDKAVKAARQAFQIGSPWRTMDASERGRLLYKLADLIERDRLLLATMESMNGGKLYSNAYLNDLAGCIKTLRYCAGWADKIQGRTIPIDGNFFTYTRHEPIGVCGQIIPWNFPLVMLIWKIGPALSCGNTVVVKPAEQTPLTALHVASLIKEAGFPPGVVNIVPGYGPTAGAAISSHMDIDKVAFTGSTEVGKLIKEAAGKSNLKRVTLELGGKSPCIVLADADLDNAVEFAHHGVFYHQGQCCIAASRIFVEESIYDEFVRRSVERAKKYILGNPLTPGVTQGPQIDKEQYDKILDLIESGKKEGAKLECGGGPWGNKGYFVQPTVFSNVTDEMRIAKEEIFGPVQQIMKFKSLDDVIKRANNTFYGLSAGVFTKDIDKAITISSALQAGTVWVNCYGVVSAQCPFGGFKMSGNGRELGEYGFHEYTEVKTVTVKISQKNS
Test: qHTS Assay for Inhibitors of Aldehyde Dehydrogenase 1 (ALDH1A1)
Conditions: Purified ALDH1A1, NADH fluorescence, propionaldehyde substrate; series mostly up to 75.3 µM
Potency means the concentration at half of the fitted maximal effect.

**Q.** With O=C(NCC1CCCO1)C1CCN(C2CCN(C(=O)C3CCCCC3)CC2)CC1 (centres undefined) as the compound, how does the Potency read?
**A.** The Potency was “inactive”.

**Q.** For C=CCNc1scc(-c2ccccc2)[n+]1CC=C, which Potency is on record?
**A.** Its Potency is “inactive”.

**Q.** With Cc1ccc(-c2cc(=O)c3ccc(F)cc3[nH]2)cc1 as the compound, how does the Potency read?
**A.** Its Potency is “inactive”.

**Q.** Cc1c(Cl)cccc1NC(=O)CSc1ccc(-c2cccnc2)nn1 was tested. Which Potency did it give?
**A.** The Potency was “inactive”.

**Q.** For O=C(C1=C[C@H](c2coc3ccccc3c2=O)C[C@H](OCc2ccc(CO)cc2)O1)N1CCOCC1, which Potency is on record?
**A.** Its Potency is “inactive”.

**Q.** Cc1cc(C)n(-c2nnc(N3CCN(c4ccccc4)CC3)nn2)n1 was tested. Which Potency did it give?
**A.** Its Potency is “inactive”.

**Q.** How did the Potency turn out when O=C(COc1ccc(S(=O)(=O)NCCc2ccccc2)cc1)N1CCCC1 was run?
**A.** The Potency was “inactive”.

**Q.** OC1CCCN(c2ncnc3c2nnn3Cc2c(F)cccc2Cl)C1 (centres undefined) was tested. Which Potency did it give?
**A.** Its Potency is 7.94 µM (active).

**Q.** CC(=C/c1ccccc1)/C=N/NC(=O)c1cc(C)oc1C was tested. Which Potency did it give?
**A.** Its Potency is “inactive”.

**Q.** CCCCOC(=O)c1[nH]c(C)c(C(=O)OC)c1C was tested. Which Potency did it give?
**A.** Its Potency is “inactive”.

**Q.** How did the Potency turn out when COc1cc(/C=N/NC(=S)Nc2cccnc2)cc(OC)c1O was run?
**A.** Its Potency is “inactive”.

**Q.** With CCNC(=O)CC1C(=O)N(c2ccc(F)cc2)C(=O)N1CCc1sccc1C (centres undefined) as the compound, how does the Potency read?
**A.** The Potency was “inactive”.

**Q.** Which Potency does the source give for O=c1[nH]c2c(c(=O)n1Cc1ccccc1)CCC2 here?
**A.** Its Potency is “inactive”.

**Q.** With Cc1cnc(NC(=O)CSc2nnc(-c3ccc(Cl)cc3Cl)n2N)s1 as the compound, how does the Potency read?
**A.** The Potency was 20 µM (active).

**Q.** Cc1cc(NC(=O)CSc2nc3ccccc3n2CC(C)C)no1 was tested. Which Potency did it give?
**A.** Its Potency is “inactive”.

**Q.** How did the Potency turn out when CC(C)[C@@H]1NC(=O)c2cc([N+](=O)[O-])cc(I)c2NCCC[C@@H](C(=O)NC(CC(=O)O)C(N)=O)NC(=O)[C@H](CO)NC1=O (some centres undefined) was run?
**A.** Its Potency is “inactive”.

**Q.** With O=c1[nH]c(CN2CCOCC2)nc2cc(Cl)ccc12 as the compound, how does the Potency read?
**A.** The Potency was “inactive”.

**Q.** With COc1ccc(C(=O)COC(=O)c2ccc3ccccc3n2)cc1 as the compound, how does the Potency read?
**A.** The Potency was 17.8 µM (active).

**Q.** Which Potency does the source give for CSCC(=O)N1CCCC(C(=O)c2cc(F)ccc2F)C1 (centres undefined) here?
**A.** The Potency was 10 µM (active).

**Q.** How did the Potency turn out when O=C(NCc1ccccc1)C1=C[C@@H](c2ccc(C(F)(F)F)cc2)C[C@@H](OCc2ccc(CO)cc2)O1 was run?
**A.** The Potency was “inactive”.

**Q.** How did the Potency turn out when CC(C)(C)NC(=O)CN(C(=O)c1ccc(Cl)nc1)c1cccc2ccccc12 was run?
**A.** The Potency was “inactive”.

**Q.** CCn1c(=S)[nH]c2sc3c(c2c1=O)CCCCC3 was tested. Which Potency did it give?
**A.** Its Potency is 22.4 µM (active).

**Q.** How did the Potency turn out when COc1ccc(Cl)cc1C(=O)NNC(=S)NC1CCCC1 was run?
**A.** Its Potency is “inactive”.

**Q.** With Cc1ccc(C(=O)c2c(NC(=O)c3ccccc3)sc(C)c2C)cc1 as the compound, how does the Potency read?
**A.** The Potency was 25.1 µM (active).

**Q.** With O=C(N/N=C/c1ccc([N+](=O)[O-])cc1)C(=O)N1CCCC1 as the compound, how does the Potency read?
**A.** Its Potency is “inactive”.

**Q.** With CN(NC(=O)C1CC(=O)N(c2ccccc2)C1)C1=NS(=O)(=O)c2ccccc21 (centres undefined) as the compound, how does the Potency read?
**A.** Its Potency is “inactive”.

**Q.** For CCC(=O)NCc1cc(-c2nn(C)c(=O)c3ccccc23)ccc1OC, which Potency is on record?
**A.** Its Potency is “inactive”.

**Q.** With O=C(CSc1n[nH]c(-c2cccnc2)n1)Nc1ccnc2ccccc12 as the compound, how does the Potency read?
**A.** Its Potency is “inactive”.

**Q.** With CCn1c(O)c(N=NC(=O)c2cccc(S(=O)(=O)N3CCCCC3)c2)c2ccccc21 as the compound, how does the Potency read?
**A.** The Potency was “inactive”.

**Q.** For C=C(C)C1CC=C(C)/C(=N/NC(=O)CCCNc2cccc(C)c2)C1 (centres undefined), which Potency is on record?
**A.** The Potency was “inactive”.

**Q.** Which Potency does the source give for Cc1ccc(C(=O)N2CCCCCC2)cc1Br here?
**A.** Its Potency is “inactive”.

**Q.** For O=C(CSC(=S)N1CCCCC1)c1c(F)cccc1F, which Potency is on record?
**A.** Its Potency is 12.6 µM (active).

**Q.** For Cc1cc([N+](=O)[O-])nn1CCCC(=O)Nc1cccnc1Cl, which Potency is on record?
**A.** Its Potency is “inactive”.

**Q.** For Cc1ccc2cc(C)c(N3CCC(C)CC3)nc2c1, which Potency is on record?
**A.** Its Potency is “inactive”.

**Q.** Which Potency does the source give for CC(Oc1ccc(Cl)cc1Cl)C(=O)/C=C/N(C)C (centres undefined) here?
**A.** The Potency was “inactive”.

**Q.** For N#Cc1ccc(CSc2nnc3ccccn23)cc1, which Potency is on record?
**A.** Its Potency is “inactive”.

**Q.** How did the Potency turn out when COC(=O)C(C(=O)OC)[C@@H](NC=O)c1ccccc1 was run?
**A.** Its Potency is “inactive”.

**Q.** With CCn1cc(C(=O)N2CCN(Cc3ccc4c(c3)OCO4)CC2)c2cc(OC)c(OC)cc2c1=O as the compound, how does the Potency read?
**A.** Its Potency is 2.24 µM (active).

**Q.** How did the Potency turn out when Cc1nn(-c2ccccc2)c2c1C(c1cccc([N+](=O)[O-])c1)N(c1ccccc1)C(=O)N2 (centres undefined) was run?
**A.** Its Potency is “inactive”.

**Q.** With O=C(N/N=C/c1c(Cl)[nH]c2ccccc12)c1sc2ccccc2c1Cl as the compound, how does the Potency read?
**A.** Its Potency is “inactive”.

**Q.** COc1ccccc1N1CCN(Cc2ccc(OC)c3ccccc23)CC1 was tested. Which Potency did it give?
**A.** The Potency was “inactive”.

**Q.** With O=C(NC1CCC(O)CC1)c1ccc(S(=O)(=O)NCc2ccco2)cc1 (centres undefined) as the compound, how does the Potency read?
**A.** Its Potency is “inactive”.

**Q.** Which Potency does the source give for C/C(=N/NC(=O)CSc1ccccn1)c1ccc([N+](=O)[O-])cc1 here?
**A.** The Potency was 20 µM (active).

**Q.** CC(C)(C)c1nc(NCC2CCCO2)c2nnn(Cc3ccccc3)c2n1 (centres undefined) was tested. Which Potency did it give?
**A.** The Potency was “inactive”.

**Q.** Which Potency does the source give for O=C1c2ccccc2S(=O)(=O)N1CC(O)Cn1c2ccccc2c2ccccc21 (centres undefined) here?
**A.** The Potency was 14.1 µM (active).

**Q.** For Cc1ccc(CN2CCN(Cc3cn(C)nc3-c3ccccc3)CC2CCO)o1 (centres undefined), which Potency is on record?
**A.** Its Potency is “inactive”.

**Q.** For O=C(COC(=O)Cn1cnc2ccccc2c1=O)NCc1ccccc1Cl, which Potency is on record?
**A.** The Potency was “inactive”.

**Q.** With C/C(=N\NC(=O)OC(C)(C)C)c1ccc[nH]1 as the compound, how does the Potency read?
**A.** The Potency was “inactive”.

**Q.** O=C(C/C(=N\NC(=O)c1ccccc1Br)C(F)(F)F)c1cccs1 was tested. Which Potency did it give?
**A.** The Potency was “inactive”.

**Q.** CCCC(=O)Nc1cc(OCC)c(NC(=O)NC2CCCCC2)cc1OCC was tested. Which Potency did it give?
**A.** The Potency was “inactive”.

**Q.** Which activity, negative = inhibition does the source give for CCCCC1=CC2=CC(=O)C(C)(OC(=O)CC)C(=O)C2=CN1CCCOC(C)C (centres undefined) here?
**A.** Its activity, negative = inhibition is -5.05% [at 13.5 µM].

**Q.** With CCOC(=O)c1ccc(N2C(=O)CC(N3CCC(C(=O)OCC)CC3)C2=O)cc1 (centres undefined) as the compound, how does the Potency read?
**A.** Its Potency is 12.6 µM (active).

**Q.** Which Potency does the source give for O=C(c1ccc(Cl)cc1)c1cnc(Nc2ccccc2)s1 here?
**A.** Its Potency is “inactive”.

**Q.** With Cc1cc(NC(=O)CSc2nccn2-c2ccc([N+](=O)[O-])cc2)no1 as the compound, how does the Potency read?
**A.** Its Potency is “inactive”.

**Q.** Cc1c(C=O)n(C)n(-c2ccccc2)c1=O was tested. Which Potency did it give?
**A.** The Potency was “inactive”.

**Q.** How did the Potency turn out when CCOC(=O)CSc1ccccn1 was run?
**A.** Its Potency is “inactive”.

**Q.** Which Potency does the source give for COc1ccc(CC(=O)NCc2nnc(SCC(=O)Nc3ncc(C)s3)n2C)cc1 here?
**A.** The Potency was “inactive”.

**Q.** With O=S(=O)(c1cccs1)N1CCN(Cc2ccccc2)CC1 as the compound, how does the Potency read?
**A.** Its Potency is “inactive”.

**Q.** Which Potency does the source give for Cc1ccc2c(C(=O)CN3CCCC3)c(C)[nH]c2c1 here?
**A.** Its Potency is “inactive”.

**Q.** With COc1ccc(CCn2c(NCCCN3CCOCC3)nc3c2c(=O)[nH]c(=O)n3C)cc1 as the compound, how does the Potency read?
**A.** The Potency was “inactive”.

**Q.** With CCCCCCCC1(C)NC(=O)N(CC(=O)Nc2cc(C)on2)C1=O (centres undefined) as the compound, how does the Potency read?
**A.** Its Potency is “inactive”.

**Q.** Which Potency does the source give for NS(=O)(=O)c1ccc(NC(=S)NC(=O)c2cccc(Br)c2)cc1 here?
**A.** The Potency was 25.1 µM (active).

**Q.** Which Potency does the source give for CCSc1nnc(NC(=O)Cc2ccccc2OC)s1 here?
**A.** Its Potency is “inactive”.

**Q.** Which Potency does the source give for Cn1c(NN)nc2sc3c(c2c1=O)CCC3 here?
**A.** The Potency was “inactive”.
